In the OligoGym collection one finds sensor-assay potency score (higher = more potent) data, which are given here for 40 sequences.
Note: reference of the scale not given here.

The target of the first experiment is CENPE. Put plainly: pooled miR-30 sensor sort-seq; sequence = guide strand. Conditions: shRNA.
In turn, TTAGTTGCATCTCTTGATCTTT came in with a sensor-assay potency score (higher = more potent) of 0.409. Still for that read-out and setting: under TTGAAGAACTTCTTGCAGCCTC stands 0.172; under TATAGTACCATTGTAGCCTTGT, 0.768. As to TTGGAGTTCATTTTTCTCCTGT, the sensor-assay potency score (higher = more potent) is 0.691.

For the sequence TTTATCAACAGTTTCTTTGTGT, the sensor-assay potency score (higher = more potent) came to 1.24. Still for that read-out and setting: under TTTTGATTTATCTAAATCCTTT stands -0.683. Turning to TTCTTGAGTATCTATATTCATG, the sensor-assay potency score (higher = more potent) was -0.957.

The sequence TTTATCAATAGTTTCTTGGTGC registered a sensor-assay potency score (higher = more potent) of 0.371. Sequence TTTTGTAGCACTGATTTCCTTT displayed a sensor-assay potency score (higher = more potent) of -0.158.

Another experiment has as its target CENPO. The description is as above. Conditions: shRNA.
As for TTATACAGCAATCTAGCACAGA, the sensor-assay potency score (higher = more potent) is -0.484.

Take TAGGTTTAGAAACCTCCTCAGC: the sensor-assay potency score (higher = more potent) was -1.26.

For TAAGCATTCAGGTACTCGCAGA, the sensor-assay potency score (higher = more potent) was -0.982. On the same count and under the same terms, under TATTTTTTGAAACTGAAGGAAG stands -1.18; under TTGCTCATTGATCTCCACTGTT, -0.258; under TTTAGGTTTAGAAACCTCCTCA, 0.397.

TTATTTTTTGAAACTGAAGGAA displayed a sensor-assay potency score (higher = more potent) of -0.369. In the case of TTGATCTCCACTGTTTGGTTGG, the sensor-assay potency score (higher = more potent) was 0.162. The same measure, in the same setting: under TTTTGCAGCTATCTCTTCCAGG stands 0.117; under TATTTCTCTGATGTGCTCCCAG, -0.111; under TTGAAACTGAAGGAAGTCCCGA, 0.077.

For TTTCTGTATGACAAGGTCCACA, the sensor-assay potency score (higher = more potent) is -1.24.

A further experiment deals with CEP110. The experiment is described as above. Conditions: shRNA.
As to TAAACCAAAAACTTGCTCCTGA, the sensor-assay potency score (higher = more potent) worked out at 0.902. TTTCTTTCTGTCAAGAACTGGT showed a sensor-assay potency score (higher = more potent) of -0.248. On the same count and under the same terms, under TAACAGATTATTGTCATCCTGC stands 0.569; under TTTCTCAATTTCTAGGACCTGT, -0.0728. As for TTGTAGTCTACCACTCAACTGC, the sensor-assay potency score (higher = more potent) worked out at 0.0361.

In turn, TAGTCTACCACTCAACTGCTTG showed a sensor-assay potency score (higher = more potent) of -1.16. Sequence TTATGTTTAGACATCTGCCTTA showed a sensor-assay potency score (higher = more potent) of 0.679.

Consider TTCATCTGCAATCTCAACTTGC, for which the sensor-assay potency score (higher = more potent) is 0.351.

Turning to TTGCATTGCTGAAATGTCGTTA, the sensor-assay potency score (higher = more potent) was determined as 0.524.

Sequence TTCTTTTTCTCTAACTCTCGGA showed a sensor-assay potency score (higher = more potent) of -0.414.

Turning to TAGTTGTATAGCTTCTTCCAGT, the sensor-assay potency score (higher = more potent) is -0.43. Still for that read-out and setting: under TTTATGGTCTTGATAGTCCAAA stands -1.01.

In another experiment the target is CEP55. Described as above. Conditions: shRNA.
For TTGATAAGCATTCTTCTCCTTC, the sensor-assay potency score (higher = more potent) was 0.207. Still for that read-out and setting: under TTTGTGAATACAACAGCTGATT stands -0.95; under TTAACAATTTTAGCTAAGCAGA, -1.37; under TAGTAGTCTCAGTAGACGCTGC, -0.26. On the same count and under the same terms, under TTTCTTCATATTTTCTTCGAAA stands -1.41; under TTCTTCTTGCTGCTTTAGCAGA, -1.21. As to TAAATTGTGAACTTCTTTTTGG, the sensor-assay potency score (higher = more potent) was -0.104.
